Source: PubChem
The entries come from a sample that favours hits as a whole.
Pf Dd2 growth: qHTS Primary assay for Inhibitors of Plasmodium falciparum Dd2 growth in vitro. P. falciparum Dd2 growth, SYBR Green, 72 h. Potency, µM (top dose mostly 28.9 µM), for inactives: at the highest dose activity, negative = inhibition, usual class: inhibitors. actives 4.3% (n = 120,000). AID 1347417, 2020; active means well fitted inhibition curve with a large enough effect;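 further: plate controls were DMSO vehicle for no effect and reference drug for full effect; nearly all actives have a fitted effect of over 65% in size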
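Infected erythrocytes (Dd2, 0.3% parasitemia, 2.5% hematocrit final) are added to compound in RPMI-1640/Albumax II medium, grown 72 h at 37C in low oxygen, then lysed with saponin/Triton-X containing SYBR Green and read by fluorescence.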
Starred values were filed as active, the others as inactive; [ ] = dose if it differs, or a comment. Potency means the concentration at half of the fitted maximal effect.

For Cc1ccc(C)c(N2CCN(C(=O)CCC(=O)Nc3ccc4nc(N5CCCCC5)cc(C)c4c3)CC2)c1 the results were Pf Dd2 growth inactive.
For COCCn1nnnc1C1CC2(CCOCC2)C(=O)N1Cc1cccc(OC)c1 (stereo not drawn) the results were Pf Dd2 growth 21%.
For COc1cc(NC(=O)O[C@@H]2CC[C@]3(C)C(CC[C@@H](O)[C@H]3CC(=O)N3CCCC3)[C@]2(C)CO)cc(OC)c1 (stereo partly drawn) the results were Pf Dd2 growth -14%.
CN1CCC(C(=O)N2Cc3ccccc3CC3(CCN(Cc4ccccn4)C3)C2)CC1 (stereo not drawn) was read as Pf Dd2 growth -21%.
CC(C)N1CCN(C(=O)c2cc3c(n2C)CCN(Cc2ccc(F)cc2)C3)CC1 was read as Pf Dd2 growth inactive.
Screening COc1cc(CNC2CCCCCCC2)ccc1OCC(O)CN1CCSCC1 (stereo not drawn) returned Pf Dd2 growth 8.9µM*.
Screening Cc1csc(NC(=O)c2ccc3c(c2)OCCN(CCC(F)(F)F)C3)n1 returned Pf Dd2 growth -20%[44.1 µM].
For Cc1cc(C(=O)NCc2ccc(F)cc2)c2c(C3CCNC3)noc2n1 (stereo not drawn) the results were Pf Dd2 growth 15%.
For CN(Cc1cn(C)c2ccccc12)C1CCc2nn(CC3CC3)c(=O)n2CC1 (stereo not drawn) the results were Pf Dd2 growth 5µM*.
For Cc1cc(C)c(S(=O)(=O)N2CC(c3nc(-c4ccncc4)no3)C2)cc1C the results were Pf Dd2 growth -21%.
For COc1ccc(CNC(=O)CSc2n[nH]c(-c3ccc(OC)cc3)n2)cc1 the results were Pf Dd2 growth inactive.
`COc1ccc(Cl)cc1C(=O)N1CCC2(CC1)CC(O)CCO2` (stereo not drawn) gave Pf Dd2 growth -11%.
Cc1ccc(CN2CCCN(Cc3ccncc3)C(c3ccccc3)CC(=O)NCC2)o1 (stereo not drawn) was read as Pf Dd2 growth 1.8µM*.
`CCCNC(=O)NC[C@H]1O[C@@H]2C[C@@H](CC(=O)NCc3nccn3C)O[C@@H]2[C@@H]1O` gave Pf Dd2 growth 2%[44.1 µM].
For COc1ccc(CNC(=O)N2CCC3(CC2)CC(Cc2nc(C4CC4)no2)CCO3)cc1 (stereo not drawn) the results were Pf Dd2 growth -10%.
Screening Cc1cccc(OCCc2noc(C3CCCN3C(=O)COc3ccccc3)n2)c1 (stereo not drawn) returned Pf Dd2 growth -9%.
For Cc1ccc(CN2C(=O)NC3(CCN(C(=O)c4ccccn4)CC3)C2=O)cc1 the results were Pf Dd2 growth 15%.
`Cc1cc(C)cc(C(=O)NCCn2ccn3nc(-c4ccc(F)cc4)cc3c2=O)c1` gave Pf Dd2 growth inactive.
For Cc1ccc(Cl)cc1N1CCN(c2nc3ccc(C(=O)c4ccccc4)cc3n3cnnc23)CC1 the results were Pf Dd2 growth -4%.
Screening O=C(C1CC1)N1CCC2(CC1)CC(=O)N(c1ccccc1)c1ccccc1O2 returned Pf Dd2 growth -14%.
For COc1cccc(-c2ccc(NC(=O)C3CCCN3C(=O)CNC(C)=O)cc2)c1 (stereo not drawn) the results were Pf Dd2 growth -20%.
CCn1cc(S(=O)(=O)N2CCC3(CC2)CC(N(C)Cc2ccccc2)CCO3)cn1 (stereo not drawn) was read as Pf Dd2 growth inactive.
Screening CCOc1ccc(NC(=O)Cn2nc3n(c2=O)CCCCC3)cc1 returned Pf Dd2 growth 27%.
Screening O=C(NCC1CC1)c1cccc(OC2CN(Cc3cccc(F)c3F)C2)c1 returned Pf Dd2 growth -21%.
For CN(Cc1ccccc1)Cc1c(O)ccc2c(=O)c(-c3ccccc3)c(C(F)(F)F)oc12 the results were Pf Dd2 growth 4µM*.
`c1ccc(Nc2cc3c(cn2)NCCN(Cc2ccccn2)C3)cc1` gave Pf Dd2 growth -10%[44.1 µM].
Screening C1=C(c2cc(-c3cccc4cn[nH]c34)cn3cncc23)CCOC1 returned Pf Dd2 growth inactive.
COc1ccccc1CNC(=O)C1CCN(c2nnc(C)c3c(C)n(-c4ccccc4)nc23)CC1 was read as Pf Dd2 growth -4%.
`O=c1[nH]c2ccccc2n1C1CCN(c2nccc(-c3cccnc3)n2)CC1` gave Pf Dd2 growth 11µM*.
`O=C(NCc1cccc(Cl)c1)c1noc(-c2ccc3c(c2)OCO3)n1` gave Pf Dd2 growth 16%.
O=C(c1ccccc1F)N1CCc2nc(C3CC3)nc(-c3ccc(Cl)cc3)c2C1 was read as Pf Dd2 growth -29%.
`COc1nccc(N2CCC(CC(=O)N3CCN(C4CCCCC4)CC3)CC2)n1` gave Pf Dd2 growth inactive.
For Cc1ccc(S(=O)(=O)N(CC(O)Cn2c3ccccc3c3ccccc32)c2cccc(C(N)=O)c2)cc1 (stereo not drawn) the results were Pf Dd2 growth 10µM*.
Cc1ccsc1C(=O)NCC1(C)CCOCC1 was read as Pf Dd2 growth 25%.
`CCOC(=O)c1cc(-c2ccc(C)cc2)n(CC(=O)Nc2ccc(OC)c(Cl)c2)c1C` gave Pf Dd2 growth 0%.
CN1CCC(C)(CNc2ncc(C(C)(C)C(=O)O)c(N3CCOCC3)n2)C1 (stereo not drawn) was read as Pf Dd2 growth -7%.
COc1ccc(CCNC(=O)C(=O)Nc2ccc(C)c(C)c2)cc1 was read as Pf Dd2 growth 20%.
CCOC(=O)C1CCN(C(=O)CN2c3ccc(CC)cc3-c3ccccc3S2(=O)=O)CC1 was read as Pf Dd2 growth -1%.
For COC[C@@H]1CN(Cc2cccc(OC)c2OC)C[C@H]1c1ccncc1 the results were Pf Dd2 growth inactive.
For O=C(c1ccc(F)cc1)N1CCCC(Cc2nc(C3CCOCC3)no2)C1 (stereo not drawn) the results were Pf Dd2 growth 1%.
`COC(=O)[C@]1(C)N[C@H](c2cccnc2N2CCOCC2)[C@@H]2C(=O)N(C)C(=O)[C@@H]21` gave Pf Dd2 growth 11%.
Screening Cc1nc(CCC(=O)N2CCCC(CCc3c(F)cccc3F)C2)n[nH]1 (stereo not drawn) returned Pf Dd2 growth -6%.
Cc1ccccc1OCC(=O)NC1CCN(c2cc(-c3ccccc3)[nH]n2)CC1 was read as Pf Dd2 growth inactive.
Screening CN1CCCCCCN(S(=O)(=O)c2ccccc2)[C@H]2CCC[C@H]2C1=O returned Pf Dd2 growth 4µM*.
`CNC(=O)CN1CCCC(N2CCN(c3cccc(C(F)(F)F)c3)CC2)C1` (stereo not drawn) gave Pf Dd2 growth -23%.
`CCN1CCN(C(=O)C2CCCN(Cc3cccnc3)CCC(=O)NCC2)CC1` (stereo not drawn) gave Pf Dd2 growth 9%.
Screening CC(C)(C)OC(=O)N1CCC(c2c(C(=O)Nc3ccc4c(c3)OCCO4)cnn2-c2ccc(F)cc2F)CC1 returned Pf Dd2 growth 4µM*.
C[C@@H](NC(=O)N1CCOC[C@H]1c1ncc(-c2ccc(Cl)cc2)[nH]1)c1ccccc1 was read as Pf Dd2 growth 13µM*.
For CN1C[C@@H](NC(=O)c2ccc(F)cc2)C[C@H]1c1nc(-c2ccncc2)no1 the results were Pf Dd2 growth inactive.
COCCn1ncc(N2CCCC(CC(=O)NCCc3c[nH]c4ccccc34)C2)cc1=O (stereo not drawn) was read as Pf Dd2 growth -6%.
Cc1ccccc1CSc1nc2cc(C(=O)NC3CCCC3)ccc2c(=O)n1Cc1ccccc1 was read as Pf Dd2 growth inactive.
For COc1ccc(C2CC(=O)N(CC(=O)Nc3cc(C)ccc3C)c3ccccc3S2)cc1 (stereo not drawn) the results were Pf Dd2 growth -7%.
`COc1cccc2sc(N(Cc3cccnc3)C(=O)Cc3ccccc3)nc12` gave Pf Dd2 growth inactive.
